Assay results taken from PubChem BioAssay (NCI).
Compounds without any hit were thinned out: in the full panel of roughly 83,000, 20% have a hit.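 Step 1: grow cells in 96-well plates. Step 2: add test compound at a single concentration. Step 3: incubate 48 h. Step 4: record percent growth.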 Calls of active or inactive are those of the source. The calls were made as follows: active = growth percent below 10; inactive = the rest.

Assays:
Experiment in all cases: NCI-60 one-dose screen, 48 h (100 = growth as untreated, 0 = no growth, -100 = all killed)
Conditions in all cases: 10 µM
[1] = system: RPMI-8226 leukemia
[2] = system: OVCAR-8 ovarian
[3] = system: OVCAR-5 ovarian
[4] = system: OVCAR-4 ovarian
[5] = system: SK-OV-3 ovarian
[6] = system: IGROV1 ovarian
[7] = system: OVCAR-3 ovarian
[8] = system: HS 578T breast
[9] = system: NCI/ADR-RES ovarian
[10] = system: T-47D breast
[11] = system: BT-549 breast
[12] = system: MDA-MB-435 melanoma
[13] = system: MCF7 breast
[14] = system: HCT-116 colon
[15] = system: HCC-2998 colon
[16] = system: KM12 colon
[17] = system: SW-620 colon

Measured: growth

Clc1ccccc1N=Cc1ccc2c(c1)OCO2
inactive: [1] 96.2% | [2] 103% | [3] 105% | [4] 104% | [5] 108% | [6] 111% | [7] 116% | [8] 117% | [9] 106% | [10] 109% | [11] 78.2% | [12] 99.8% | [13] 90.5% | [14] 103% | [15] 103% | [16] 98.8%

Cn1c([N+](=O)[O-])cnc1/C=C1\Oc2cc(Cl)ccc2C1=O
inactive: [1] 11.7% | [3] 29.1% | [4] 55% | [10] 86.6% | [13] 19%
active: [2] -13.3% | [5] -7.2% | [6] -22% | [7] -33.3% | [8] -2.19% | [9] -0.2% | [11] -32.6% | [12] -78% | [14] 3.24% | [15] 4.36% | [16] 1.65%

COc1cc(CNc2ccccc2C(=O)N2CCN(C(=O)c3cc(-c4cc(OC)c(OC)c(OC)c4)n4nc(-c5ccccc5)cc4n3)CC2)cc(OC)c1OC
inactive: [1] 52.1% | [2] 65.1% | [3] 88.1% | [4] 61.5% | [5] 59.9% | [6] 44.7% | [8] 42.9% | [9] 15.6% | [10] 60.6% | [17] 26.3% | [14] 21.6% | [15] 40.3% | [16] 17.8%
active: [7] 4.83% | [12] -47.6% | [13] 6.61%

COc1cc(C)ccc1C(=O)c1ccc(C)cc1OC
inactive: [1] 21.9% | [2] 23.9% | [3] 46.8% | [4] 63.1% | [5] 17.1% | [6] 37.2% | [10] 50.6% | [17] 10.1% | [13] 21.1% | [14] 24.8% | [15] 40% | [16] 22.1%
active: [7] -39.2% | [8] -12.6% | [9] -2.71% | [12] -69.8%

COc1cc(-c2cc(/C=C/C(=O)c3ccc(Cl)c(Cl)c3)[nH]n2)cc(OC)c1OC
inactive: [2] 77.8% | [3] 81.9% | [4] 77.4% | [5] 97.3% | [6] 108% | [7] 86.5% | [8] 90.1% | [9] 75.1% | [10] 37% | [11] 71% | [12] 43% | [13] 19.3% | [14] 36% | [15] 107% | [16] 26.2%
active: [1] -20.3%

O=C(N/N=C/c1ccccc1)C(Oc1ccccc1)c1ccccc1 (stereo not drawn)
inactive: [1] 98.1% | [2] 100% | [3] 101% | [4] 102% | [5] 104% | [6] 98.9% | [7] 105% | [8] 98.4% | [9] 75.2% | [10] 94.4% | [11] 105% | [12] 44% | [13] 97.9% | [14] 87.2% | [15] 97.3% | [16] 84.5%

C[C@]12CC[C@@H]3c4ccc(O)cc4C[C@@H](O)[C@H]3[C@@H]1CC[C@@H]2O
inactive: [1] 103% | [2] 106% | [3] 111% | [4] 105% | [5] 116% | [6] 99.7% | [7] 114% | [8] 117% | [9] 113% | [10] 118% | [11] 102% | [12] 95.8% | [13] 115% | [14] 105% | [15] 118% | [16] 111%

Cc1cc(C)c(CCc2cc(C)c(C)cc2C)cc1C
inactive: [1] 102% | [2] 102% | [3] 103% | [4] 92.9% | [5] 114% | [6] 111% | [7] 114% | [8] 108% | [9] 107% | [10] 114% | [12] 98% | [17] 105% | [13] 105% | [14] 106% | [15] 101% | [16] 106%

FC(F)(F)c1ccc(-c2cnc(-n3cc(COCCN4CCCCC4)nn3)nc2NC2CCCCCC2)cc1
active: [1] -29.1% | [12] -68.9% | [13] -1.43% | [15] 6.9%
inactive: [2] 54.7% | [3] 67.9% | [4] 39.9% | [5] 56.8% | [6] 36.7% | [7] 37.1% | [8] 61.3% | [9] 70.6% | [10] 30.5% | [11] 68.1% | [14] 22.3% | [16] 17.6%

CCCCCCCCCCCCCCCCN(C(C)c1ccccc1)S(=O)(=O)c1ccc(OC)c(N)c1 (stereo not drawn)
inactive: [1] 103% | [2] 104% | [3] 104% | [4] 92.1% | [5] 112% | [6] 129% | [7] 107% | [8] 126% | [9] 98.7% | [10] 113% | [12] 108% | [17] 99.7% | [13] 95.9% | [14] 101% | [15] 97.6%

COc1ccc(/C=C/C(=O)Nc2ccc(-c3nc4ccc(OC)cc4s3)cc2)cc1
inactive: [1] 96.4% | [2] 106% | [3] 108% | [4] 128% | [5] 104% | [6] 118% | [7] 124% | [8] 108% | [9] 101% | [10] 101% | [12] 102% | [17] 114% | [13] 85.3% | [14] 105% | [15] 110% | [16] 111%

COc1ccc(-c2cc(/C=C/C(=O)c3cc(OC)c(OC)c(OC)c3)[nH]n2)cc1OC
inactive: [3] 17.5% | [5] 39.3% | [8] 71% | [9] 12.3% | [11] 24%
active: [1] -39.1% | [2] -17.1% | [4] -51.6% | [6] -9.4% | [7] -17.5% | [10] -14% | [12] 4.69% | [13] -9.93% | [14] -46.5% | [15] -75.7% | [16] -61.6%

COc1ccc2c(c1)/C(=C\c1c[nH]c3ccc(OC)cc13)C(=O)N2
inactive: [1] 36.7% | [2] 59.7% | [3] 64.8% | [4] 57.6% | [5] 52.8% | [6] 41.7% | [7] 52.6% | [8] 46.9% | [9] 28.1% | [10] 49.7% | [11] 57.7% | [13] 29.6% | [14] 30.1% | [15] 49.4% | [16] 10.1%
active: [12] -11.5%

COC(=O)C1=NNC(=S)N(c2cc(C)[nH]n2)C(=O)C1
inactive: [1] 98.5% | [2] 101% | [3] 108% | [4] 104% | [5] 97.9% | [6] 99.9% | [7] 108% | [8] 105% | [9] 99% | [10] 90.2% | [11] 107% | [12] 99.4% | [13] 96% | [14] 99.2% | [15] 93.6% | [16] 102%

CN(Cc1ccccc1)Cc1ccc([N+](=O)[O-])cc1I
inactive: [1] 91.9% | [2] 102% | [3] 93.7% | [4] 91% | [5] 94.9% | [6] 92.5% | [7] 98.9% | [8] 95.4% | [9] 103% | [10] 93.9% | [11] 87.7% | [12] 102% | [13] 91.6% | [14] 84% | [15] 106% | [16] 93.2%

CN(C)Cc1cn(-c2ncc(-c3ccc(C(F)(F)F)cc3)c(NC3CCCCCC3)n2)nn1
inactive: [1] 60.4% | [2] 83.1% | [3] 110% | [4] 79.9% | [5] 86.5% | [6] 71.3% | [7] 86% | [8] 93.6% | [9] 91.9% | [10] 81.7% | [11] 94.6% | [12] 95.2% | [13] 70.3% | [14] 66.3% | [15] 94.8% | [16] 86.3%

CC[C@H]1CCC/C=C/[C@@H]2C[C@H](O)C[C@H]2[C@H](O)/C=C/C(=O)O1
active: [1] -3.82% | [2] 0.0361% | [3] 7.93% | [6] -2.68% | [7] -58.5% | [9] 2.15% | [10] -81.1% | [12] 5.71% | [17] -69% | [13] -73% | [14] -67.8% | [15] -65.8% | [16] -70.5%
inactive: [4] 29% | [5] 21.3% | [8] 13.7%

CCOC(=O)c1ccoc1
inactive: [1] 102% | [2] 101% | [3] 90.7% | [4] 104% | [5] 93.3% | [6] 101% | [7] 101% | [8] 100% | [9] 108% | [10] 94.3% | [11] 98.4% | [12] 107% | [13] 95.1% | [14] 97.1% | [15] 113% | [16] 104%

COc1ccc2c(c1)O/C(=C\c1ccc([N+](=O)[O-])o1)C2=O
inactive: [3] 12.4% | [5] 67.6% | [8] 21.4% | [9] 16%
active: [1] -10.7% | [2] -8.18% | [4] -1.31% | [6] -14.2% | [7] -8.36% | [10] -0.109% | [11] -50% | [12] -72.5% | [13] 2.06% | [14] -39% | [15] -26.8% | [16] -11.5%
